# Source: PubChem BioAssay (Tox21)
# Several values for one entry are separate records, joined by “and”; a condition that tells them apart may be missing. Equal entries are not always repeated. Results filed as inconclusive are left out. Entries that show only a call come without a potency. The source holds several records for some structures; these can differ, active in one and inactive in another. Activity calls are given as the source filed them. Unless noted, the call rests on the fitted dose curve; in most records, active means well fitted curve in the direction sought with a large enough effect in the repeat runs; inconclusive means weak or mixed curves; inactive means no such curve, though single readings can be large; an effect the other way counts as inactive or inconclusive.
# Legend:
# [1] = molecular target: Thyrotropin receptor (Homo sapiens) (UniProt P16473); assay: qHTS assay to identify small molecule agonists of the thyroid stimulating hormone receptor (TSHR) signaling pathway (AID 1224843; calls by dose curve; further: nearly all actives have a fitted effect of over 45% in size; further: potency means the concentration at half of the fitted maximal effect)
# Sequence of Thyrotropin receptor (Homo sapiens) (P16473 whole entry, looked up): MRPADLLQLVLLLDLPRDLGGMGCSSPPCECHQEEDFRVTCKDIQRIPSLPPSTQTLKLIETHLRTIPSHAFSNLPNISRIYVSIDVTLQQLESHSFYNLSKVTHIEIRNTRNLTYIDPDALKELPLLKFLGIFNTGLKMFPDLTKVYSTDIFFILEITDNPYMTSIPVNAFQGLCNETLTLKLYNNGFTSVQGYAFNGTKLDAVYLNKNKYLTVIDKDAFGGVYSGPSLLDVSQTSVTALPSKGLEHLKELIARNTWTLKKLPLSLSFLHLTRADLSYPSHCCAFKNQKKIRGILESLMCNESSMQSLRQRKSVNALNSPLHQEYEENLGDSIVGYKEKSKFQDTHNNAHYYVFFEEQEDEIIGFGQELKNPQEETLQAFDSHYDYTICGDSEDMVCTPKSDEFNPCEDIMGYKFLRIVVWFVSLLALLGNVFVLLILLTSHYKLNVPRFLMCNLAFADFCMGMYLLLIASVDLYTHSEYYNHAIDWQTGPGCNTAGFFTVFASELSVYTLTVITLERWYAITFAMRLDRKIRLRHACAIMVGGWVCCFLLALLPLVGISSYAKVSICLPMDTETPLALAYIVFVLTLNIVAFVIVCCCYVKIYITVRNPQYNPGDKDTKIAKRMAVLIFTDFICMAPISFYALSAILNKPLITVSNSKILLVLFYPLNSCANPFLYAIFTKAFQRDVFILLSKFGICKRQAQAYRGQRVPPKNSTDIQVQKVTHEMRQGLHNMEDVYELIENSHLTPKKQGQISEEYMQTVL
# In short: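 Screening of the Tox21 10K collection used HEK293 cells engineered with TSHR at 800 cells per well. After a 30-min room-temperature compound exposure, HTRF cAMP reagents were added and fluorescence recorded 1 h later.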
# [2] = qHTS assay to identify small molecule agonists of the hypoxia (HIF-1) signaling pathway - cell viability counter screen (AID 1224844; calls by dose curve; further: nearly all actives have a fitted effect of over 50% in size; further: potency means the concentration at half of the fitted maximal effect)
# In short: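 HRE-bla ME-180 cells, 2,000/well in 0.5% dialyzed FBS medium, treated 17 h at 37C with compounds. Viability read in the same wells as the bla reporter, by CellTiter-Glo luminescence after 30 min at room temperature.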
# [3] = qHTS assay to identify small molecule agonists of H2AX (AID 1224845; active means well fitted activation curve with a large enough effect in the signal ratio in the repeat runs, not every such curve was filed as active; the % refers to the signal ratio; further: potency means the concentration at half of the fitted maximal effect)
# In short: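 Phospho-H2AX Ser139 measured by HTRF (ex 320 nm; em 665 and 620 nm) after 24 hr antibody incubation. Compounds, 15 concentrations, 0.76% DMSO, were applied to CHO-K1 cells for 3hr at 37C before lysis.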
# [4] = qHTS assay to identify small molecule agonists of the hypoxia (HIF-1) signaling pathway (AID 1224846; active means well fitted activation curve with a large enough effect in the signal ratio in the repeat runs, not every such curve was filed as active; the % refers to the signal ratio)
# In short: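 HRE-bla ME-180 beta-lactamase reporter cells in medium with 0.5% dialyzed FBS, pre-incubated 5 h then exposed to compounds 17 h at 37C, 5% CO2; reporter induction read with CCF4-AM FRET substrate.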
# [5] = qHTS assay to identify small molecule agonists of H2AX - cell viability counter screen (AID 1224847; calls by dose curve; further: nearly all actives have a fitted effect of over 30% in size; further: potency means the concentration at half of the fitted maximal effect)
# In short: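 For this counter screen, overnight-attached CHO-K1 cells received test compounds (15 concentrations, 0.76% DMSO final); 3 hr later at 37C, CellTiter-Glo reagent was added and luminescence recorded after 30 min at room temperature.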
# [6] = qHTS RealTime-Glo MT Cell Viability Assay in HepG2 cells - 24 hour (AID 1224867); further: nearly all actives have a fitted effect of over 50% in size; further: potency means the concentration at half of the fitted maximal effect
# In short: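 Cell number in HepG2 cultures estimated from NanoLuc luminescence generated by metabolic reduction of a prosubstrate by living cells. The homogeneous, nonlytic format allowed repeated reads at 0, 8, 16, 24, 32 and 40 h of compound exposure.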
# [7] = A CellTox Green Cytotoxicity Assay to monitor cytotoxicity in HEK293 cells - 0 hour (AID 1224869); further: nearly all actives have a fitted effect of over 50% in size; further: potency means the concentration at half of the fitted maximal effect
# In short: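 HEK293 cells, 600/well, were preincubated 5 hours and then exposed to compounds at 37 C for up to 40 hours. A cell-impermeant cyanine dye staining dead-cell DNA was read by fluorescence at 0, 8, 16, 24, 32 and 40 h time points.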
# [8] = qHTS RealTime-Glo MT Cell Viability Assay in HEK293 cells - 32 hour (AID 1224868); further: nearly all actives have a fitted effect of over 50% in size; further: potency means the concentration at half of the fitted maximal effect
# In short: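 Homogeneous bioluminescent viability format in HEK293 cells (600 cells/well). Following 5 h at 37 C/5% CO2, 23 nL compound was pintooled; the signal was measured repeatedly during 40 h incubation.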
# [9] = qHTS assay to identify small molecule antagonists of the estrogen related receptor (ERR) signaling pathway from Tox21 library (AID 1224848); further: nearly all actives have a fitted effect of over 50% in size; further: potency means the concentration at half of the fitted maximal effect
# In short: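 Antagonist-mode screen of the Tox21 10K library in an NTP-provided ERR reporter cell line; 18 h compound exposure at 37 C, luminescence measured with ONE-Glo.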
# [10] = qHTS assay to identify small molecule agonists of the estrogen related receptor (ERR) signaling pathway from Tox21 library (AID 1224849; calls by dose curve; further: nearly all actives have a fitted effect of over 15% in size; further: potency means the concentration at half of the fitted maximal effect); conditions: ERR reporter cell line, ONE-Glo luciferase, 18 h
# In short: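 ERR reporter cells (NTP line) pre-incubated 6 hours at 37 C, then exposed to compounds for 18 hours at 37 C. ONE-Glo luciferase luminescence was read after 30 minutes at room temperature.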
SMILES,Potency [1],Potency [2],Potency [3],outcome [4],Potency [5],Potency [6],Potency [7],Potency [8],Potency [9],"activity change, positive = activation ([10]; at 92.4 µM (top of the series))","activity change, positive = activation ([10]; at 42.5 µM (top of the series))",Potency [10]
Oc1cc(Cl)c(Cl)cc1Cl,inactive,inactive,inactive,inactive,100 µM (active) and inactive,inactive,inactive,–,–,–,–,–
CCCCC(CC)COC(=O)c1ccc(C(=O)OCC(CC)CCCC)c(C(=O)OCC(CC)CCCC)c1 (stereo not drawn),inactive,inactive,inactive,inactive,inactive,inactive,inactive,inactive,–,–,–,–
OCC(O)CO,inactive,inactive,inactive,inactive,inactive,inactive,inactive,–,inactive,2.36% (inactive) and 0.0013% (inactive),–,–
CNC(=O)Oc1cccc2c1OC(C)(C)O2,inactive,inactive,inactive,–,inactive,inactive,inactive,–,–,–,–,–
Nc1ccc(-c2ccc(N)c(N)c2)cc1N,inactive,inactive,–,–,inactive,inactive,inactive,inactive,–,–,–,–
Nc1c(Cl)cc([N+](=O)[O-])cc1Cl,–,inactive,inactive,inactive,inactive,inactive,–,inactive,30.8 µM (active) and 24.3 µM (active),-38.6% (inactive) and -54.4% (inactive),–,–
CCOC(=O)C(C)OC(=O)c1cc(Oc2ccc(C(F)(F)F)cc2Cl)ccc1[N+](=O)[O-] (stereo not drawn),–,inactive,inactive,inactive,inactive,inactive,inactive,–,21.6 µM (active),-45.1% (inactive) and -19.8% (inactive),–,–
CC(C)(C)c1ccccc1O,–,inactive,inactive,inactive,–,inactive,–,–,–,–,–,–
c1ccc(P(c2ccccc2)c2ccccc2)cc1,inactive,–,inactive,–,inactive,inactive,inactive,–,–,–,–,–
CCc1cccc(CC)c1N(COC)C(=O)CCl,inactive,47.4 µM (active),–,inactive,inactive,inactive,inactive,inactive,–,–,–,–
CCOc1cc(Oc2ccc(C(F)(F)F)cc2Cl)ccc1[N+](=O)[O-],–,inactive,inactive,inactive,inactive,inactive,–,–,–,-29.7% (inactive) and -19.5% (inactive),–,–
Brc1ccc(Oc2cc(Br)c(Br)cc2Br)c(Br)c1,–,inactive,inactive,inactive,inactive,inactive,–,–,inactive,-14.5% (inactive),–,–
O=[N+]([O-])c1c(Cl)c(Cl)c(Cl)c(Cl)c1Cl,–,inactive,inactive,inactive,inactive,inactive,inactive,inactive,–,–,–,–
CCCCCCOC(=O)c1ccccc1C(=O)OCCCCCC,inactive,inactive,inactive,–,inactive,inactive,inactive,inactive,–,–,–,–
CCCCNC(=O)n1c(NC(=O)OC)nc2ccccc21,inactive,inactive,inactive,–,inactive,inactive,inactive,–,–,–,–,–
c1cc(OCC2CO2)ccc1Cc1ccc(OCC2CO2)cc1 (stereo not drawn),inactive,–,inactive,–,inactive,inactive,inactive,–,–,–,–,–
Cc1c(COC(=O)[C@@H]2[C@H](/C=C(\Cl)C(F)(F)F)C2(C)C)cccc1-c1ccccc1,–,inactive,inactive,inactive,–,inactive,–,–,–,–,–,–
O=C(O)CC[N+](=O)[O-],–,inactive,inactive,–,inactive,inactive,inactive,–,–,–,–,–
Clc1nc(Cl)nc(Cl)n1,–,inactive,inactive,–,inactive,inactive,–,inactive,–,–,–,–
CC(C)(OOC(C)(C)c1ccccc1)c1ccccc1,inactive,inactive,–,inactive,99.3 µM (active),inactive,inactive,inactive,inactive,7.35% (inactive) and 4.9% (inactive),–,–
CCOC(=S)S,inactive,–,28.4 µM (active),–,–,inactive,inactive,inactive,73 µM (active),-20.1% (inactive) and -29.8% (inactive),–,–

SMILES,Potency [1],Potency [2],Potency [3],outcome [4],Potency [5],Potency [6],Potency [7],Potency [8],Potency [9],"activity change, positive = activation ([10]; at 92.4 µM (top of the series))","activity change, positive = activation ([10]; at 42.5 µM (top of the series))",Potency [10]
CN(C)c1ccc(C(=O)c2ccc(N(C)C)cc2)cc1,–,inactive,inactive,–,–,inactive,–,2.75 µM (active),–,–,–,–
C[C@]12CCC(=O)C(O)=C1CC[C@@H]1[C@@H]2CC[C@]2(C)C(=O)CC[C@@H]12,–,inactive,inactive,–,inactive,inactive,inactive,inactive,54.5 µM (active) and inactive,-37.5% (inactive),-8.87% (inactive),–
CC(C)(c1cc(Cl)c(O)c(Cl)c1)c1cc(Cl)c(O)c(Cl)c1,inactive,–,inactive,–,inactive,inactive,inactive,–,inactive,-0.444% (inactive) and -2.89% (inactive),–,–
O=C1C=CC(=O)C=C1,inactive,49.2 µM (active) and 49 µM (active),inactive,–,inactive,inactive,inactive,inactive,–,–,–,–
CCOCN(C(=O)CCl)c1c(C)cccc1CC,8.15 µM (active) and inactive,51.9 µM (active),–,inactive,inactive,inactive,inactive,–,23 µM (active) and 27.3 µM (active),-61% (inactive) and -71.1% (inactive),–,–
NNC(=S)NN,inactive,–,inactive,–,inactive,inactive,inactive,inactive,62.8 µM (active),-65.9% (inactive) and -38.7% (inactive),–,–
Nc1ccc(Cl)cc1N,inactive,–,inactive,–,inactive,inactive,40 µM (active),–,inactive,19.2% (active),–,8.31 µM [activator] (active)
CNC(=O)N(C)c1nnc(C(C)(C)C)s1,inactive,inactive,inactive,–,inactive,inactive,inactive,–,–,–,–,–
C=CC(=O)OCCO,inactive,inactive,–,inactive,inactive,inactive,–,inactive,–,–,–,–
O=C(O)C(F)(F)C(F)(F)C(F)(F)C(F)(F)C(F)(F)C(F)(F)C(F)(F)F,inactive,–,inactive,inactive,inactive,inactive,–,–,–,–,–,–
ClC1C(Cl)C(Cl)C(Cl)C(Cl)C1Cl (stereo not drawn),–,inactive,inactive,inactive,–,inactive,–,inactive and 54.9 µM (active),inactive and 48.6 µM (active),–,–,–
Cc1ccc(N)c(N)c1,inactive,inactive,inactive,–,inactive,inactive,inactive,–,–,–,–,–
CCN(CC)C(=O)SCc1ccc(Cl)cc1,–,inactive,inactive,inactive,inactive,inactive,inactive,inactive,inactive,4.95% (inactive) and 6.33% (inactive),–,–
CC(C)=CC1C(C(=O)OCc2coc(Cc3ccccc3)c2)C1(C)C (stereo not drawn),–,inactive,inactive,–,–,inactive,inactive,inactive,–,–,–,–
CCC(C)(c1ccc(O)cc1)c1ccc(O)cc1,inactive,inactive,–,–,inactive,inactive,inactive,–,54.5 µM (active),-28.1% (inactive) and -37.5% (inactive),–,–
CCCCOCCOP(=O)(OCCOCCCC)OCCOCCCC,–,inactive,inactive,inactive,inactive,inactive,inactive,inactive,–,–,–,–
Oc1cc(Cl)ccc1Oc1ccc(Cl)cc1Cl,–,50.1 µM (active) and inactive,inactive,–,51.7 µM (active) and 43.8 µM (active),42.2 µM [cytotoxic] (active) and 23.9 µM (active),inactive,20 µM (active),11.1 µM (active) and 18.8 µM (active),-47.1% (inactive),-45.8% (inactive),–
CCC(C)c1ccc(O)cc1 (stereo not drawn),–,inactive,inactive,–,–,inactive,–,–,inactive,-5.15% (inactive) and 5.69% (inactive),–,–
O=c1oc2ccccc2c(O)c1C(CC(O)c1ccc(-c2ccc(Br)cc2)cc1)c1ccccc1 (stereo not drawn),–,52 µM (active) and inactive,inactive,–,inactive,inactive,inactive,–,–,–,–,–
C[C@]12CCC(=O)C[C@@H]1CC[C@@H]1[C@@H]2CC[C@]2(C)[C@@H](O)CC[C@@H]12,–,inactive,–,–,79.1 µM (active),inactive,inactive,21.6 µM (active),–,–,–,–
